Laboratory results from PubChem BioAssay AID2550 (Johns Hopkins Ion Channel Center, 2010).
The whole screen tested about 310,000 compounds, of which about 380 (0.12%) were called active.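 Rule for the calls: active = B-score of the integrated fluorescence ratio above library mean plus 3 SD, and starting fluorescence ratio within library mean plus 5 SD; inactive = the rest.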 Many of the other results were omitted from the sample, so actives are more common in it than they were.

Each compound was assayed against Short transient receptor potential channel 6 (Mus musculus) (UniProt Q61143) (assay: mouse TRPC6 channel activators, primary screen, cell-based, HEK293, membrane potential dye (AID 2550;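 note: higher score means more depolarization so channel activation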)). Conditions: HEK293-TRPC6 membrane potential dye fluorescence, at 10 µM; active compounds read high.
Short transient receptor potential channel 6 (Mus musculus), sequence (Q61143 whole entry, looked up): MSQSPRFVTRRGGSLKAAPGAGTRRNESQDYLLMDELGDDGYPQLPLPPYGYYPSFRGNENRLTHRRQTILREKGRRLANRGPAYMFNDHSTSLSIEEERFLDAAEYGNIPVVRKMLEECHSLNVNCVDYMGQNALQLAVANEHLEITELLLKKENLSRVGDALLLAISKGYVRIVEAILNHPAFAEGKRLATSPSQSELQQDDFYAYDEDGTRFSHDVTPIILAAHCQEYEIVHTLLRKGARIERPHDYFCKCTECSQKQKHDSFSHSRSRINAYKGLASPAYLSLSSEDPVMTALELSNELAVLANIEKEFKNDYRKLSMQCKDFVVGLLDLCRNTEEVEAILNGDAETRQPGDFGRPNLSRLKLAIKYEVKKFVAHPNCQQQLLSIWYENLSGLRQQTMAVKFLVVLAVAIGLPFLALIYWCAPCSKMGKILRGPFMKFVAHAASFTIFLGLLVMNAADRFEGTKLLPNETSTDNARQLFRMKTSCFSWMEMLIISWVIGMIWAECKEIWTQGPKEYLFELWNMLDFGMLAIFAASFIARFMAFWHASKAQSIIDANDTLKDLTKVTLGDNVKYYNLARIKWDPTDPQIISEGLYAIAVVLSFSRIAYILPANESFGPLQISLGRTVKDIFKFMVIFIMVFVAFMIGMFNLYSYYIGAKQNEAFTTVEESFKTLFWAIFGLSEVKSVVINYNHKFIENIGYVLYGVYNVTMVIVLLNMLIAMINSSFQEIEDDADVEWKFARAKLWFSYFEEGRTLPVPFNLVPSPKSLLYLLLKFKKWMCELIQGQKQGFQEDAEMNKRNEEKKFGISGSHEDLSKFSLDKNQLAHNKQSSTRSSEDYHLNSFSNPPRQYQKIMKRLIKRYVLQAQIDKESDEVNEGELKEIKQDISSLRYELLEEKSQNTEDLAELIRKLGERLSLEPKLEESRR

B-score, inactive:
CCOCCCNCc1ccc(OCc2ccc(F)cc2)c(OC)c1
Cc1cccc(CCNS(=O)(=O)c2ccc3c(c2)NC(=O)CO3)c1
Cc1cccc(N2CCN(C(c3ccc(N(C)C)cc3)c3nnnn3C(C)(C)C)CC2)c1C (stereo not given)
O=C(Nc1cc(-c2nn(CC(=O)N3CCCCC3)c(=O)c3ccccc23)ccc1N1CCOCC1)c1ccc(Cl)cc1
COc1cccc(-c2cccc(NC(=O)C3CCN(C4CCC4)CC3)c2)c1
O=C1CC2(CC(c3ccc(Cl)cc3)=NO2)C(=O)N1c1ccccc1 (stereo not given)
COc1ccc(CCC(=O)c2ccc(OC)cc2)cc1
CCOC1CCCCC1NS(=O)(=O)c1ccc(Cl)cc1 (stereo not given)
COc1nc(N(C)C)nc(N2CC(=O)N(CCNS(=O)(=O)c3ccc(C)cc3)C2=N)n1
CCOC(=O)/C(N=Nc1cc(C(=O)O)cc(C(=O)O)c1)=C(\O)CCl
COc1ccc(S(=O)(=O)NCC(=O)NC2CC2)cc1OC
COc1ccc(CN2CCC(c3nc4ccc(Cl)cc4[nH]3)CC2)cc1
CC(O)c1ccc(OCCN(C)c2ccccn2)cc1 (stereo not given)
CCC(c1nnc(SCC(=O)NNC(=O)c2ccccc2)n1Cc1ccccc1)N(C)C (stereo not given)
Cc1ccccc1-n1nnnc1SCCCC(=O)c1ccc(F)cc1
CCn1cc(/C=C2/SC(=S)NC2=O)c(C)n1
C=CCc1ccc(OCCOc2cccc(/C=N/n3cnnc3)c2)c(OC)c1
CCOCCCN(C)C1CCN(C(=O)c2oc3ccccc3c2NC(=O)Cc2cccc([N+](=O)[O-])c2)CC1
Cc1ccc(Cl)cc1N1CCN(C(=O)c2cccc3c(=O)c(C)c(-c4ccccc4)oc23)CC1
CCCCn1c(N)c(N(CCOC)C(=O)c2cccc(OCc3ccccc3)c2)c(=O)[nH]c1=O
C[C@]1(C(=O)NCCc2c[nH]c3ccccc23)C=C[C@@H](Cc2ccccc2)N1C(=O)c1ccccc1
CCCCc1c(O)nc2n(c1=O)CCS2
Cc1cc(Nc2ccc(C(=O)N3CCCCC3)cc2)c2cccc(C)c2n1
O=C(N/N=C/c1ccc(Cl)c(Cl)c1)c1ccc2nc[nH]c2c1
O=[N+]([O-])c1cccc(/C=N/Nc2ncc(Br)cn2)c1
O=C(c1ccc(Cl)cc1)n1cnc2ccccc21
CCC(=O)c1ccc(OCC(=O)OCC(=O)NC2CCCCCC2)cc1
Cn1c(-c2ccc(C(=O)c3ccccc3)s2)nc2ccccc21

B-score, active:
CN1CCN(/N=C/c2ccc(-c3ccc([N+](=O)[O-])cc3)o2)CC1 16.2
CCOC(=O)CC1C(=O)NCCN1c1nc2c(C)cccn2c(=O)c1/C=C1\SC(=S)N(C(C)CC)C1=O (stereo not given) 26.7
